Screening data: PubChem BioAssay, several laboratories
The list is not random: actives were taken first. Their share in the collection is about 3.1%.
Cl transport mod – modulators of human KCC2 chloride dependent transport | Q9H2X9 | KCC2 cells, thallium flux FluoZin-2 fluorescence | B-score of Tl+ flux slope (higher = more flux/activation; lower = inhibition) at 10 µM | 190,000 tested, 2.2% active;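 active = thallium flux slope and its plate-corrected score both differing from the plate sample mean at a set confidence after two filtering rounds, in either direction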;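 also: slope of fluorescence scaled to starting intensity during 10 to 20 s after thallium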
PGE2 EP2 inh – inhibitors of human EP2 prostaglandin E2 receptor | C6 glioma cells expressing human EP2, cAMP TR-FRET; cells stimulated with saturating PGE2 | inhibition, % at 25 µM | 260,000 tested, 0.52% active | AID 1422;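 active = percent inhibition above 40 after rounding to a whole number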;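 also: rat C6 glioma host cells with rolipram phosphodiesterase inhibitor present; the protocol text gives 20 µM as final concentration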
Target sequence (P43116 whole entry, looked up): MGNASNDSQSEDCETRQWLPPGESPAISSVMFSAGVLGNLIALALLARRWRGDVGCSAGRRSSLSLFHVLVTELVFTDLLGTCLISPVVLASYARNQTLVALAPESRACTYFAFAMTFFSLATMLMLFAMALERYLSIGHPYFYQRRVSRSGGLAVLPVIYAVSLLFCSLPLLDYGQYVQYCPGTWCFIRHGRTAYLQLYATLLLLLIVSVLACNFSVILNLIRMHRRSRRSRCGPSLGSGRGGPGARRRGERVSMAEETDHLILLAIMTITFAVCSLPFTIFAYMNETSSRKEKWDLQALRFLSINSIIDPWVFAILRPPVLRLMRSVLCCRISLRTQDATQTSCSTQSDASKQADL
S1P3 antagonist – blocks the human S1P3 receptor | Q99500 | CHO S1P3 NFAT-BLA reporter, FRET fluorescence, antagonist mode | inhibition, % at 4.98 µM | 170,000 tested, 0.27% active | AID 485;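 active = inhibition above the plate cutoff, the mean inhibition of test wells on that plate plus 3 SD, cut at about 28% in these data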;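 also: cells challenged with S1P at its EC80 of 0.8 µM; blue over green emission ratio from cleaved BLA substrate after 4 h stimulation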
Target sequence (Q99500 whole entry, looked up): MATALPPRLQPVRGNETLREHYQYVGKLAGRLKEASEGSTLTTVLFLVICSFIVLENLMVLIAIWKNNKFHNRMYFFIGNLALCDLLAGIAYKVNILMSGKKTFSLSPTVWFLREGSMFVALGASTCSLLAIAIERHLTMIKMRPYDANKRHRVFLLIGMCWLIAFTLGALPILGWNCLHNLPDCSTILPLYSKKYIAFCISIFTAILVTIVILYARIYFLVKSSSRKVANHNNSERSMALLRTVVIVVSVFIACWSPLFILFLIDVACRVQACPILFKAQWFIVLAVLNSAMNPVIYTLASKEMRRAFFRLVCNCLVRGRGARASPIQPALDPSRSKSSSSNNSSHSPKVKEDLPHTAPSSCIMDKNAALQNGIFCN
EP2 mod – modulators of human EP2 prostaglandin E2 receptor. P43116. EP2-expressing cells, cAMP HTRF FRET, PGE2 co-stimulation. induction, % at 25 µM. 260,000 tested, 0.83% active. AID 940;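 active = compounds whose cAMP rise, as percent of the full-agonist control response, exceeds 60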;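 also: rat C6 glioma line stably carrying human EP2 under a CMV promoter; the protocol text gives 20 µM as final concentration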
KCC2 sec1 – KCC2 (human) modulation, secondary assay; normalised thallium flux (F/F0 slope) at 10 µM; 3,700 tested, 15% active; shares compounds with Cl transport mod; HEK293-KCC2, thallium flux, FluoZin2 fluorescence; hits give high values;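 active = thallium flux slope above the same plate's solvent-only control mean plus 3 SD; inconclusive = the two replicate wells disagree; inactive = no significant difference from solvent-only control wells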
KCC2 bumet counter – bumetanide-insensitive thallium flux in KCC2 cells with ouabain, counter-screen. shares compounds with Cl transport mod. HEK293-KCC2 + bumetanide/ouabain, thallium flux FluoZin2; hits give high values. normalized thallium flux at 10 µM. 3,700 tested, 49% active. AID 1714;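 active = thallium entry rate above the same plate's blocked-transporter control wells by more than 3 SD; inconclusive = the two repeat wells disagree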;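 also: raw slope of fluorescence over initial fluorescence between 10 and 20 s after thallium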
KCC2 sec2 – KCC2 (human) modulation, second secondary assay | HEK293-KCC2, thallium flux FluoZin2 fluorescence; actives lie on both sides; F/F0 rise rate, 10–20 s post-thallium | AID 1715 | 3,700 tested, 23% active | normalized thallium flux at 10 µM | shares compounds with Cl transport mod;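 active = thallium flux slope more than 3 SD above or below the plate's solvent-only control mean, mostly below; inconclusive = the two repeat wells disagreed; inactive = no significant shift from solvent-only controls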
HEK293 Tl flux – parental HEK flux effect, counter-screen; 3,700 tested, 46% active; shares compounds with Cl transport mod; thallium flux rate (normalised fluorescence) at 10 µM; AID 1716; HEK293 parental cells, thallium flux FluoZin2, ouabain; baseline-ratio fluorescence slope, 10–20 s after thallium;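 active = thallium flux rate significantly above the same plate's solvent-only control wells, beyond their mean plus 3 SD; inconclusive = the two replicate wells gave conflicting results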
KCC2 ouabain – confirmation of human KCC2 modulators with ouabain. shares compounds with Cl transport mod. HEK293-KCC2, thallium flux FluoZin2 fluorescence; bidirectional: low = inhibitor, high = activator. raw Tl+ flux slope (below DMSO = inhibition, above = activation) at 10 µM. 3,700 tested, 48% active. AID 1717;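 active = thallium flux slope beyond 3 SD from same-plate DMSO control mean in most replicates, usually higher, sometimes lower; inconclusive = repeat tests gave conflicting results; inactive = no significant difference from controls in most replicates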;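 also: slope of initial-normalized fluorescence between seconds 10 and 20 after thallium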
HEK counter2 – acts in parental HEK cells, second KCC2 counter-screen | 3,700 tested, 33% active | AID 1718 | HEK293 parental, thallium flux FluoZin-2 fluorescence slope | shares compounds with Cl transport mod | thallium flux slope at 10 µM;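 active = thallium flux slope above the same plate's solvent-control mean plus 3 SD in both duplicate wells; inconclusive = duplicate wells that disagreed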;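 also: run without ouabain in cells lacking the KCC2 cotransporter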
Numbers stand for hits; – = inactive; ? = inconclusive; · = not tested or not shown.

SMILES	Cl transport mod	PGE2 EP2 inh	S1P3 antagonist	EP2 mod	KCC2 sec1	KCC2 bumet counter	KCC2 sec2	HEK293 Tl flux	KCC2 ouabain	HEK counter2
Cc1ccc(-c2nnn(CC(=O)N(CC(=O)NC3CCCC3)c3cccc(C(F)(F)F)c3)n2)o1	·	–	·	–	·	·	·	·	·	·
CCOCCCNCc1ccc2c(c1)OCO2	·	–	·	–	·	·	·	·	·	·
Cc1cc2nc(-c3ccc(SCc4ccc(C(=O)O)cc4)nc3)[nH]c2cc1C	-4	–	–	–	–	–	–	?	0.014	–
Cc1c(Cl)cccc1N=c1c([N+](=O)[O-])nn(-c2ccccc2)n1O	6.02	–	·	–	–	–	–	–	–	–
CSc1ccccc1NC(=S)N/N=C/c1cccn1Cc1cccc(C)c1	·	–	–	–	·	·	·	·	·	·
CCCCCn1c(CNC(=O)CCC)nc2ccccc21	-4.64	–	–	–	–	–	–	–	–	?
O=c1[nH]c(N2CCCCC2)nc2c1CN(Cc1ccncc1)CC2	·	–	·	–	·	·	·	·	·	·
O=C(Nc1nnc(-c2ccccc2Cl)o1)c1ccco1	–	–	–	–	·	·	·	·	·	·
O=C(c1ccc2c3n(nc2c1)-c1ccccc1CO3)N1CCCCC1	-2.53	–	·	–	–	?	–	–	–	–
CCC(CC)N1CCN(C2CCN(Cc3ccccc3)CC2)CC1	·	–	·	–	·	·	·	·	·	·
Cc1ccc(NC(=O)N(Cc2cccnc2)Cc2cc3cc(C)ccc3n3nnnc23)cc1	·	–	·	–	·	·	·	·	·	·
COCCCn1c(SCc2ccc(Cl)cc2)nc2sc3c(c2c1=O)CCC3	·	–	·	–	·	·	·	·	·	·
O=C(Nc1nc(-c2ccccc2)cs1)c1ccccc1NS(=O)(=O)c1ccc(F)cc1	-6.49	–	–	–	–	?	0.0173	?	0.00963	–
C1=CC2CC1CC2CN1CCN(CC2CC3C=CC2C3)CC1 (configuration not stated)	·	–	·	–	·	·	·	·	·	·
COc1ccc(CC(=O)N2C3CCC2CC(c2ccc(F)cc2)C3)cc1OC (configuration not stated)	·	–	·	–	·	·	·	·	·	·
COc1cc(OC)cc(C(=O)N(Cc2ccccc2)Cc2cc3cc4c(cc3[nH]c2=O)OCCO4)c1	·	–	·	–	·	·	·	·	·	·
CCOc1ccc(NC(=S)NC(=O)c2ccco2)cc1	184	–	–	–	0.063	0.18	0.048	0.11	0.098	0.041
O=C(CSc1ccc(-c2ccccc2)nn1)c1ccccc1	-4.1	–	–	–	–	?	0.022	–	?	–
O=C(N/N=C/c1ccc(Br)s1)c1ccco1	7.05	–	–	–	–	0.0108	–	0.0163	–	0.0132
CC(=O)N1CCN(Cn2nc3c4ccccc4ncn3c2=O)CC1	·	–	·	–	·	·	·	·	·	·
O=C(Nc1nc(-c2ccccc2)ns1)c1cccs1	·	–	–	–	–	–	–	–	0.0149	–
O=C(NNC1=Nc2ccccc2SC1)c1ccc(Cl)cc1	5.55	–	–	–	–	0.0112	–	0.00967	–	?
O=C(CN1CCCC(c2ncncc2-c2ccncc2)C1)Nc1ccc2c(c1)OCO2 (configuration not stated)	·	·	·	–	·	·	·	·	·	·
O=C(NC(=S)Nc1ccc(CN2CCCCC2)cc1)c1cc2ccccc2o1	13	–	–	–	–	0.017	0.05	0.031	0.033	0.032
CCn1c(-c2cc(-c3ccc(C)cc3)nc3ccccc23)n[nH]c1=S	7.91	–	–	–	?	0.0491	–	0.0155	0.039	0.0175
SMILES	Cl transport mod	PGE2 EP2 inh	S1P3 antagonist	EP2 mod	KCC2 sec1	KCC2 bumet counter	KCC2 sec2	HEK293 Tl flux	KCC2 ouabain	HEK counter2
COc1ccccc1NC(=O)CSc1nc2c(c(=O)n(C)c(=O)n2C)n1Cc1ccc(Cl)cc1	·	–	·	–	·	·	·	·	·	·
O=[N+]([O-])c1c(NCCCO)cc(Sc2nc3ccccc3s2)c2nonc12	3.21	·	·	–	–	0.0188	–	0.0129	?	0.0156
CCOc1ccc(N(CC(=O)N2CCN(c3ccccc3F)CC2)S(C)(=O)=O)cc1	·	–	·	–	·	·	·	·	·	·
CC(C)[C@@H](Cn1nc(C2CC2)ccc1=O)NC(=O)Cc1cccs1	·	·	·	–	·	·	·	·	·	·
Nc1ccc(Br)c2c1C(=O)c1ccccc1C2=O	-3.84	–	·	–	?	?	–	?	–	–
O=C(Nc1nc(-c2ccccn2)cs1)c1ccc(Cl)s1	37.4	–	–	–	–	0.0604	0.06	0.0601	0.0544	0.0629
CCOc1cc(CCC(=O)NCCn2nccc2C)on1	·	–	·	–	·	·	·	·	·	·
O=C(CSc1nnc(-c2ccco2)n1Cc1ccccc1)c1ccccc1	-8.2	–	–	–	–	–	?	?	0.015	–
O=C(NNC1=Nc2ccccc2SC1)c1ccc(F)cc1	–	–	–	–	·	·	·	·	·	·
CN(C)c1ccc(-c2nc3cnccn3c2NCc2ccc3c(c2)OCO3)cc1	·	·	·	–	·	·	·	·	·	·
CCc1cc2cc(C)cc(C)c2nc1SCC(=O)Nc1ccccc1OC	·	–	·	–	·	·	·	·	·	·
COc1ccc(C(=O)Nc2cccc(/C=C(\CCC(=O)O)c3nc4ccccc4s3)c2)cc1	-3.8	–	–	–	–	?	0.024	–	0.013	?
CN1C(=O)/C(=C/c2cc(C(C)(C)C)c(O)c(C(C)(C)C)c2)NC1=S	12	–	–	–	–	0.018	–	0.013	–	0.012
C=CCn1c(O)c(N=NC(=S)Nc2ccc(OC)c(Cl)c2)c2ccccc21	21	–	–	–	–	0.029	–	0.024	0.028	0.016
COc1ccccc1N1CCN(CC(=O)c2c[nH]c3ccccc23)CC1	–	–	–	–	·	·	·	·	·	·
CCc1ccc2nc(SCC(=O)N3CCCC(C)C3)c(C#N)cc2c1 (configuration not stated)	·	–	·	–	·	·	·	·	·	·
Cc1ccc(Cc2cnc(NC(=O)CSc3nc(C)cc(C)n3)s2)cc1	·	–	·	–	·	·	·	·	·	·
CC(=O)Nc1sc(NC(=O)c2ccco2)nc1-c1cccs1	·	–	·	–	·	·	·	·	·	·
CC12CC(NC(=O)N1c1cccc(C(=O)NCc3ccccc3)c1)c1ccccc1O2 (configuration not stated)	·	·	·	–	–	?	–	–	–	–
COC(=O)CSc1nnc(SCc2ccccc2)s1	·	–	–	–	–	?	0.021	0.006	0.012	–
CC1CCCCN1C(=O)CSc1nnc(-c2c[nH]c3ccccc23)o1 (configuration not stated)	-3.32	–	–	–	–	–	0.023	–	–	–
O=C(NC12CC3CC(CC(C3)C1)C2)C1CCCN(S(=O)(=O)c2cccc(C(F)(F)F)c2)C1 (configuration not stated)	·	–	·	–	·	·	·	·	·	·
COc1ccc(C(=O)NNC(=S)NC(=O)c2cc(-c3ccccc3)nc3ccccc23)cc1	6.6	·	·	–	–	0.017	–	0.022	0.026	0.015
